Source: PubChem (National Center for Advancing Translational Sciences (NCATS))
TGFb inhibitor = inhibitors of TGF-b signaling; AID 588855; Potency, µM (top dose mostly 46.1 µM), hits mostly inhibitors; 1.2% of 410,000 active; HepG2 CAGA-GFP TGF-b/SMAD3 reporter, GFP fluorescence, 18 h; TGF-beta stimulated, 500 pg/mL final; note: nearly all actives have a fitted effect of over 65% in size
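HEPG2 CAGA-GFP reporter cells (1000/well, DMEM with 1% FBS) received compounds, then recombinant TGF-beta at 500 pg/mL final for 18 hours at 37 degrees C. Per-cell GFP summed per well was normalised to unstimulated and stimulated DMSO controls before curve fitting.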
HepG2 viability = kills HepG2 cells in TGF-b inhibitor counter-screen; AID 588856; 0.76% of 410,000 active; HepG2 CAGA-GFP viability, ATP luminescence, 18 h; Potency, µM (doses to about 46.1 µM), actives largely listed as cytotoxic
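CellTiter-Glo luminescence gave cytotoxicity after 18 hours at 37 degrees C. The cells were HepG2 CAGA-GFP in 1% FBS DMEM, stimulated with 500 pg/mL TGF-beta after compound addition. %Activity was normalised to no-cell wells (complete cell-killing) and DMSO (no toxicity), and curves were fitted and classified.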
ATXN2 expr inh = inhibitors of ATXN2 expression | HEK-293 ATXN2-luciferase reporter, luminescence, 24 h | Potency, µM (doses to about 57 µM), usual class: inhibitors | 0.72% of 360,000 active | AID 1745845; note: nearly all actives have a fitted effect of over 55% in size
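qHTS (up to 57 uM final) was run with 24 h compound exposure of reporter cells at 37 °C. Each well was multiplexed: SteadyGlo luminescence measured ATXN2-luciferase expression after a fluorogenic Gly-Phe-AFC viability readout (25 uM final).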
KB-3-1 tox = KB-3-1 parental cell cytotoxicity. KB-3-1 viability, CellTiter-Glo ATP luminescence, 72 h. Potency, µM (highest dose often 46.1 µM), most hits filed as cytotoxic. 1.4% of 400,000 active. AID 1347075; note: nearly all actives have a fitted effect of over 60% in size
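Cells are dispensed, compounds pinned in, plates held at 37 °C for 72 h, then CellTiter-Glo is added and luminescence read after 10 minutes. Cell line: parental KB-3-1 in phenol-red-free DMEM, 10% FBS.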
KB-V1 cytotox = kills drug-selected multidrug resistant KB-V1 cells | 3.4% of 400,000 active | KB-V1 MDR cells viability, CellTiter-Glo, 72 h | AID 1347076 | Potency, µM (titrated, usually from 46.1 µM), most hits filed as cytotoxic; note: nearly all actives have a fitted effect of over 60% in size
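Potencies derive from concentration-effect curves fitted to normalized luminescence (CellTiter-Glo) of KB-V1 cells treated for 72 h at 37 degrees C in phenol-red-free DMEM containing 10% FBS.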
ATXN viability = reduces viability in counter-screen for ATXN expression inhibitors; AID 651635; 0.49% of 400,000 active; S2 cells (HEK-293 line with an ATXN2-luciferase reporter) viability, CellTiter-Fluor protease fluorescence, 24 h; Potency, µM (top dose mostly 56.7 µM), most hits filed as cytotoxic; note: nearly all actives have a fitted effect of over 40% in size
A number is an active result; n = inactive; u = inconclusive; x = no result shown; [ ] = remark or other dose. Compounds with a hit are over-represented: about 5.9% of the library has one in this group of screens. Calls come from the whole dose curve; as a rule, active = well fitted curve in the direction sought with a large enough effect; inconclusive = small, poorly fitted or top-dose-only effect, or another doubt; inactive = no such curve, though single readings can be large; an effect the other way counts as inactive or inconclusive.

SMILES | TGFb inhibitor | HepG2 viability | ATXN2 expr inh | KB-3-1 tox | KB-V1 cytotox | ATXN viability
CN(C)c1ccc(C2NC(=O)c3ccccc3N2)cc1 (stereo not given) | n | n | n | u | 13µM | n
N#CCc1ccc(OCCCN2CCC(C(O)(c3ccccc3)c3ccccc3)CC2)cc1 | x | x | n | u | 18µM | u
CCOC(=O)c1cnc2c(cnn2C)c1NCCC(O)C(F)(F)F (stereo not given) | n | n | n | n | 6.5µM | n
O=C(C[n+]1ccccc1)NNc1ccccc1 | u | n | u | 6.5µM | n | u
CCc1ccccc1N(C)C(=O)c1cc2c(=O)oc3ccccc3c2s1 | u | n | n | n | n | n
CCC(C)(C)NC(=O)C(c1cccn1C)N(Cc1ccc(OC)cc1)C(=O)Cn1nnc2ccccc21 (stereo not given) | u | n | n | u | u | n
N#C/C(C(N)=O)=c1/ccc2c(c1)N1C3=C(CCCC3)CC3CCCCC31N=2 (stereo not given) | u | n | n | u | 23.1µM | u
O=C(Cn1ncc(N2CCOCC2)c(Cl)c1=O)c1ccc(Cl)cc1 | n | n | n[11.3 µM] | n | n | u
Clc1ccc(OCCn2cnc3ccccc32)cc1 | u | n | n | n | n | n
Cc1ccc(-c2csc(N(CCc3ccccc3)C(=O)COc3ccccc3)n2)cc1 | n | n | n | n | n | n
COC(=O)C1=C(C)NC(C)=C(C(=O)OC)C1c1ccc(-c2cccc(Cl)c2Cl)o1 | u | n | n | n | 16µM | n
CCCCCCCCn1cnc2c(N)c(C)c(C)cc21 | u | 20µM | n | n | u | n
CC1=C(C(=O)N2CCCCCC2)CC(CC(=O)NCCc2ccccn2)C(=O)N1CCC1=CCCCC1 (stereo not given) | x | x | x | x | n | x
O=C(Oc1ccc(F)cc1)c1cccnc1 | n | n | x | n | n | n
CCCCCCc1cc2cc(S(=O)(=O)c3ccc(F)c(Cl)c3)c(=O)oc2cc1O | n | n | u | n | 15µM | x
CCOC(=O)N1CCc2c(sc(NCc3cccc(F)c3)c2C(=O)Nc2ccc(OC)cc2)C1 | u | n | x | x | x | x
CCOC(=O)Cn1c(=O)n(C2CCCCC2)c2nc(-c3ccc(CC)cc3)nc(C(N)=O)c21 | n | n | n | 8.2µM | n | n
COc1ccc(C(=O)NCC(C)(C)SCc2c(C)cc(C)cc2C)cc1 | u | n | n | n | 18µM | n
COC(=O)C1=C(C)NC(C)=C(C(=O)OC)C1c1ccc(-c2cc(Cl)ccc2Cl)o1 | n | n | n | n | n | u
COC(=O)c1cc(C)nc2c1C(=O)C(=O)C=C2N1CCOCC1 | 4.47µM | 5.01µM | 3.55µM | u | u | 3.16µM
CCN(CC)S(=O)(=O)c1ccc(OC)c(NC(=O)c2cc([N+](=O)[O-])ccc2Cl)c1 | n | n | n | 18µM | n | n
CC(=O)c1cc2c(=O)c3cc(C)ccc3oc2nc1C | n | n | n | n | n | n
O=C(Nc1cc(N2CCCCC2)ncn1)c1ccc(F)cc1 | n | n | n | n | n | n
COc1cc(CNc2nc(C)c([N+](=O)[O-])c(C)c2C#N)cc(OC)c1 | n | n | n | u | 7.31µM | n
CC(=O)N1CCN(c2ccc(NC(=O)c3ccc(Br)o3)cc2Cl)CC1 | n | n | x | n | n | n
SMILES | TGFb inhibitor | HepG2 viability | ATXN2 expr inh | KB-3-1 tox | KB-V1 cytotox | ATXN viability
CCCCCCCCc1ccc(CCC(N)(CO)CO)cc1 | x | x | 30.6µM | x | x | x
Cc1ccc(CN2C(=O)c3ccccc3C2c2nnnn2-c2ccc3c(c2)OCCO3)cc1 (stereo not given) | x | x | n | u | n | u
CCOC(=O)CCC(=O)Nc1ncnc2c1C(c1ccccc1)c1c(ccc3ccccc13)O2 (stereo not given) | u | n | u | u | n | u
CC(=O)C1=CCC(c2ccccc2F)N(S(=O)(=O)c2ccc(C)cc2)C1 (stereo not given) | n | n | n | n | n | u
COc1ccc(CCN2C(=O)c3[nH]nc(-c4ccccc4O)c3C2c2ccccc2)cc1OC (stereo not given) | u | n | n | 16.4µM | 23.1µM | n
CCN1c2ccccc2N(C)C1(C)c1ccccc1 (stereo not given) | 8.9µM | n | 18µM | u | n | n
COc1cc(C2N(c3ccccc3)CCN2c2ccccc2)ccc1OC(C)=O | n | n | n | n | n | n
COC(=O)c1ccc(CSC(=N)N)o1 | n | n | u | n | n | u
O=C(Nc1ccc(Cl)cn1)c1cccc(F)c1 | n | n | n | 6.5µM | 3.7µM | u
COc1ccc(/C=N/OCC(=O)NCC(C)C)c(OC)c1 | n | n | n | n | n | n
CCc1nc2ccc(C(=O)Nc3ccc4c(c3)OCC(=O)N4)cn2c1N(CC)Cc1cccc(Br)c1 | u | n | u | n | n | 40µM
O=C(CN1CCCCC1)Nc1cccc(Oc2ccccc2)c1 | n | n | n | n | n | n
COc1ccc(-c2cn(-c3ccc(OC)cc3)c3[n+]2-c2ccccc2CC3)cc1 | u | n | u | 3.7µM | n | u
O=C(c1ccc(CS(=O)c2ccccc2Cl)o1)N1CCN(c2ccccc2)CC1 (stereo not given) | u | n | u | 1µM | u | n
CCc1ccc(OCC(=O)N/N=C(\C)c2ccccc2OC(F)F)cc1 | n | n | n | n | 16.4µM | n
CCNC(=O)C1(C)CCN(C(=O)c2cccc(OC(C)=O)c2C)C1 (stereo not given) | n | n | n | n | n | n
Cc1c(N2C(=O)/C(=C\c3ccccc3O)SC2=S)c(=O)n(-c2ccccc2)n1C | u | n | n | n | n | n
CC(C)(C)c1ccc(C(=O)NCC(c2cccs2)S(=O)(=O)c2cccs2)cc1 (stereo not given) | n | n | n | n | n | u
Cc1c(CC(=O)NCCc2ccccc2F)c(=O)oc2c(C)c3occ(C(C)(C)C)c3cc12 | u | n | x | x | x | x
O=C(c1ccccc1Br)N1CCN(c2ncccn2)CC1 | n | n | n | n | n | n
COc1ccccc1S(=O)(=O)Cc1ccc(C(=O)NC2CCCCC2)o1 | n | n | n | n | 15µM | n
COc1nc(OC)nc(N2CCC(C(=O)NC3CCCCCC3)CC2)n1 | n | n | n | n | 10.3µM | n
COc1c(C)cc(C(=O)C2CCCN(C(=O)c3ccoc3)C2)cc1C (stereo not given) | n | n | n | n | u | n
COc1ccc(C2Nc3ccccc3C(=O)N2Cc2ccccc2)cc1COc1ccc([N+](=O)[O-])cc1 (stereo not given) | n | n | x | n | n | x
CCC(CO)Oc1cc(NCc2cccc(Cl)c2)c2ncn(C(C)C)c2c1 (stereo not given) | 20µM | n | u | n | n | u
